# Laboratory results reported in PubChem BioAssay (Tox21).
# Inconclusive results are not listed. Entries that show only a call come without a potency. Activity calls are given as the source filed them. Calls come from the whole dose curve; as a rule, active = well fitted cell-killing curve with a large enough effect in the repeat runs; inconclusive = weak or mixed curves, or effect the other way; inactive = flat fitted curve, though single readings scatter.
# Experiments:
# [1] = cAMP Responsive Elements (CRE) small molecule antagonists, cell-based qHTS assay: qHTS cell viability counter screen (AID 2060913); note: nearly all actives have a fitted effect of over 40% in size
# Method in brief: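 Cytotoxicity counter screen multiplexed with the CRE-bla antagonist read: HEK293T cells in DMEM with dialyzed FBS and 25 mM HEPES were treated 3 hrs under 0.25 uM final NKH477, then viability measured by CellTiter-Glo luminescence.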
# [2] = cAMP Responsive Elements (CRE) small molecule agonists, cell-based qHTS assay: qHTS cell viability counter screen (AID 2060914);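 note: viability read after 3 h of compound exposure; nearly all actives have a fitted effect of over 50% in size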
# Method in brief: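 CRE-bla HEK 293T cells, plated 18 h at 37 °C, were exposed to compounds for 3 h at 37 °C/5% CO2. Viability was then measured in the same wells by CellTiter-Glo luminescence after 30 min at room temperature.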
SMILES,Potency [1],Potency [2]
CCCNC(C)C(=O)Nc1c(C)csc1C(=O)OC (stereo unspecified),inactive,inactive
CC(C)C[C@H](NC(=O)CNC(=O)[C@H](Cc1ccc(O)cc1)NC(=O)[C@H](CO)NC(=O)[C@H](Cc1c[nH]c2ccccc12)NC(=O)[C@H](Cc1cnc[nH]1)NC(=O)[C@@H]1CCC(=O)N1)C(=O)N[C@@H](CCCN=C(N)N)C(=O)N1CCC[C@H]1C(=O)NCC(N)=O (stereo in doubt),inactive,inactive
O=[N+]([O-])c1c(Cl)cc(Cl)cc1Cl,inactive,inactive
